Hit rate of the full screen: of about 310,000 compounds, about 14,000 (4.5%) showed an effect of 50% or more. The effect is printed as a negative number. The sample holds strong results, similar compounds and a random draw of the others, so the mix is not that of the screen.
Target: human ether-à-go-go-related gene (hERG) potassium channel (human, UniProt Q12809)
Experiment: primary screen, population patch clamp on CHO cells stably expressing hERG; higher = less effect of the substance
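Further: peak tail current of the secondary pulse compared with the same well before compound.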

human ether-à-go-go-related gene (hERG) potassium channel, sequence (Q12809 whole entry, looked up): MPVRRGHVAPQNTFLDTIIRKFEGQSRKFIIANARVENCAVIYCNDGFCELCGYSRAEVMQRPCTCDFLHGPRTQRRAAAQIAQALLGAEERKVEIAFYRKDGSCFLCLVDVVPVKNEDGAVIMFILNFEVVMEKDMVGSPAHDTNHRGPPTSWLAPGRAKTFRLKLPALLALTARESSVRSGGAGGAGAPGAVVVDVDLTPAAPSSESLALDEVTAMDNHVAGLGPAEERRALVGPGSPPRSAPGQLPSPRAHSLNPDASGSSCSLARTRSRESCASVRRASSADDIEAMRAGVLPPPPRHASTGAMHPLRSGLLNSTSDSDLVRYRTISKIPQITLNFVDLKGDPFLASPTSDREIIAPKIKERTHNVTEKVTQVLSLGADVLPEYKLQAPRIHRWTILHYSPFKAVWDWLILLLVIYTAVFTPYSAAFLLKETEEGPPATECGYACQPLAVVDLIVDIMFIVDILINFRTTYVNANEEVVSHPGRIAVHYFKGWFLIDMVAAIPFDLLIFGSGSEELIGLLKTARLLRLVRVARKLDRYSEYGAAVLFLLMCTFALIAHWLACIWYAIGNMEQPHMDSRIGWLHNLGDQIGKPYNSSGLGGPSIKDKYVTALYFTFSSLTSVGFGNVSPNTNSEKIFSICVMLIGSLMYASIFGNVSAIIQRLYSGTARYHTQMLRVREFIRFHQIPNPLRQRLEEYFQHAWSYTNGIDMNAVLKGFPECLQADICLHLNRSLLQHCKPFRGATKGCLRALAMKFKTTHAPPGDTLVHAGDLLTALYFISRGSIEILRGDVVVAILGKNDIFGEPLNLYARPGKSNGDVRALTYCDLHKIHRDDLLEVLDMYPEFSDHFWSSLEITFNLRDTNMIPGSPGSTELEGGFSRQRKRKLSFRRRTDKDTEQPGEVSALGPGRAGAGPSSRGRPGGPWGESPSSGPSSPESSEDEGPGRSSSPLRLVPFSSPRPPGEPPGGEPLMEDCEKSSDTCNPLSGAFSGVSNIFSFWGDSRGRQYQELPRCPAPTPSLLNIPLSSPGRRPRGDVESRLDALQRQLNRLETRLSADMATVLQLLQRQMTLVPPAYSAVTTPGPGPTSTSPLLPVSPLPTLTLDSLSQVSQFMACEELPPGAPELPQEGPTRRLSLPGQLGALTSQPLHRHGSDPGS

SMILES	hERG current change (%, negative = inhibition) at 10uM
Cc1cc(C)c(NC(=O)CN(C)C(C)C(=O)N2CCc3ccccc32)c(C)c1 (stereo not shown)	-50.3%
COC(=O)[C@]1(C)N[C@H](c2ccc(-c3ccc(F)cc3)cc2)[C@@H]2C(=O)N(C)C(=O)[C@@H]21.O=C(O)C(F)(F)F	-1.3%
COCC(C)NS(=O)(=O)c1ccccc1 (stereo not shown)	12.7%
O=C(CN1CCN(C(C(=O)Nc2ccc(F)cc2)c2ccccc2)CC1)NC1CC1 (stereo not shown)	-27.8%
CCOc1ccc(NC(=O)CSc2nnc(C)n2Cc2ccccc2)cc1	-16.4%
CCC1CCCCN1CCCNC(=O)Cn1ncn2nc(-c3ccc(OC)cc3)cc2c1=O (stereo not shown)	-42.1%
COc1ccc(NC(=S)N2CCN(Cc3ccccc3)CC2)cc1	0.401%
CCOc1ccc(CN2CCCC(CNC(=O)c3ccc(F)cc3)C2)cc1CO (stereo not shown)	-68.1%
CCOc1ccccc1NC(=O)c1ccc(OCC)c([N+](=O)[O-])c1	-10.3%
CCc1cc(=O)oc2c(C)c(OCC(=O)NCCCn3ccnc3)ccc12	-45.9%
COc1cccc(CN(C)CC2CCCN(CCc3ccccc3C)C2)c1 (stereo not shown)	-109%
O=C(Nc1ccccc1)N1C2CCC1CC(O)(c1cccnc1)C2 (stereo not shown)	8.01%
CNC(=O)c1c[nH]n2c(=O)c(Cc3ccccc3F)c(C)nc12	16.9%
CS(=O)(=O)N(CC(O)CON=C1c2ccccc2-c2ccccc21)c1ccc(F)cc1 (stereo not shown)	8.83%
O=[N+]([O-])c1ccc2[nH]cc(S(=O)(=O)N3CCN(c4cccc(Cl)c4)CC3)c2c1	16.3%
CCOC(=O)c1c(NC(=O)CSc2nnc(CN3CCOCC3)n2C)sc2c1CCCC2	-30%
COC(=O)c1ccc2c(C)c(C(C)(C)O)[nH]c2c1	10.3%
CC(C)(C)OC(=O)N1CCC(CC2CC(c3ccc(Cl)cc3)=NO2)(C(=O)NCC2CCCCC2)CC1 (stereo not shown)	-19.5%
CNC(=O)NC(=O)CN1C(=O)NC2(CCOc3ccccc32)C1=O (stereo not shown)	18.9%
O=[N+]([O-])c1cccc2c(N3CCCC3)ccnc12	-77.7%
COc1ccc(C(=O)NCC(=O)N/N=C/C=C/c2ccccc2)cc1OC	-93.6%
COc1ccc(CC(=O)Nc2c(C(=O)N3CCN(c4ccccc4)CC3)oc3ccccc23)cc1OC	-32.4%
COC(=O)c1ccc(C)c(NC(=O)c2ccc(CN3CCc4ccccc4C3)cc2)c1	6.57%
COc1ccc(CCC(C)N(C)Cc2ccccc2)cc1 (stereo not shown)	-34.8%

SMILES	hERG current change (%, negative = inhibition) at 10uM
CCOC(=O)c1cccc(NC(=O)CCn2cccc2)c1	-27.7%
CC(NC(=O)CSC1=NCCS1)c1ccccc1 (stereo not shown)	14.3%
O=C(Nc1ccc(-c2nc3ccccc3s2)c(O)c1)C1=COCCO1	-73.1%
COc1ccc(CCNC(=O)C2CC3Cn4c(nc5cc(C)c(C)cc54)C3N2C)cc1 (stereo not shown)	-31.4%
CCCCNC(=O)c1cn(C)c2ccc(S(=O)(=O)N3CC(C)CC(C)C3)cc2c1=O (stereo not shown)	1.55%
N#Cc1ccc(CSc2nnc(-c3c[nH]c4ccccc34)n2-c2ccccc2)cc1	5.38%
Cc1ccc(S(=O)(=O)N2CCC(c3nnc(SCCN4CCCC4)n3C)CC2)cc1	17.7%
CCCOc1ccc2oc(=O)c3c(c2c1)CCCN3C(=O)CN1CCN(C(=O)c2ccco2)CC1	-65.3%
COc1ccc(S(=O)(=O)NCC(c2ccc3c(c2)OCO3)N2CCOCC2)cc1 (stereo not shown)	-6.41%
COc1cccc(N2CCN(c3ccc4nnc(CCC(=O)Nc5ccccc5OC)n4n3)CC2)c1	-62.6%
Cc1ccccc1-n1c(SCC(=O)NCc2cccs2)nc2ccccc2c1=O	-17.4%
O=C(C1CCN(C2CCN(Cc3ccc4c(c3)CCO4)CC2)CC1)N1CCCC1	-43%
CN(Cc1cccc(Cl)c1)C(=O)C1CCC(=O)N(C2CC2)C1 (stereo not shown)	1.31%
CC(=O)Nc1nc2c(c3c1c(=O)oc1ccccc13)CCCCC2	-7.1%
O=C(CN1CCOCC1)Nc1c2c(nc3ccccc13)N(Cc1ccccc1)CC2.O=C(O)C(=O)O	-68.9%
COc1ccc(OC)c(N/C(N)=N/c2nc(C)cc(C)n2)c1	-50.1%
O=C(COc1ccccc1[N+](=O)[O-])N1CCN(S(=O)(=O)c2ccccc2)CC1	-46.6%
O=C(O)C1CCCCC1C(=O)N1CCN(S(=O)(=O)c2ccc(F)cc2)CC1 (stereo not shown)	8.47%
Cc1noc(C)c1CSc1nnc(-c2ccccc2)n1Cc1ccco1	-21.9%
CCCC[C@@H]1C[C@H]1[C@@H](NC(=O)c1cccs1)c1ccc(Cl)cc1	-9.44%
CCN1CCN(c2c(S(=O)(=O)c3ccc(C)c(C)c3)cnc3ccc(F)cc23)CC1	-53.4%
COCCN1CCN(c2c(C)c(C)nc3cc(-c4cccc(OC)c4)nn23)CC1	-15.6%
O=C(c1ccc(CS(=O)c2ccccc2Cl)o1)N1CCCCCC1 (stereo not shown)	14.5%
Cc1cccc(N(CC(=O)NC2CCCC2)C(=O)c2csnn2)c1C	19.5%

SMILES	hERG current change (%, negative = inhibition) at 10uM
COc1ccccc1OCCNC(=O)c1cc(F)c(F)cc1Cl	-2.68%
Fc1ccccc1CNc1ccc(Cl)cc1	-8.14%
Cc1c(NC(=O)COC(=O)C2CC3C=CC2C3)c(=O)n(-c2ccccc2)n1C (stereo not shown)	13.2%
C/C=C(\C)CN1CCC(n2nccc2NC(=O)CCc2ccccc2)CC1	-28.9%
CCOc1ccc(-c2csc3nc[nH]c(=O)c23)cc1	14.9%
Cl.O=[N+]([O-])c1ccc2ncnc(N3CCN(Cc4ccc5c(c4)OCO5)CC3)c2c1	-24.6%
COc1cc(NC(=O)c2cc([N+](=O)[O-])ccc2NC(=O)CNC2CCCCC2C)cc(OC)c1 (stereo not shown)	20.3%
CCOc1ccc(/C=N\NC(=O)c2c(C)nc3cc(C)ccn23)cc1	-2.47%
N#Cc1ccccc1Cn1cc(C(=O)c2ccccc2F)c2ccccc21	4.67%
COc1cc(CNCc2cccs2)ccc1OCc1ccccc1.Cl	-31.8%
CCOC(=O)N1CCN(c2c(NCc3ccccc3OC)c(=O)c2=O)CC1	0.238%
Cc1ccc(-c2csc3nc4ccc(C(=O)NCCO)cc4c(=O)n23)cc1	12.1%
O=C(COC(=O)CNC(=O)c1sc2ccccc2c1Cl)Nc1c(Cl)cc(Cl)cc1Cl	15.6%
CCN1CCN(C(c2ccccc2)c2sc3nc(C)nn3c2O)CC1 (stereo not shown)	-9.32%
C=CCOC(=O)C1=C[C@H](c2cn(C(C)=O)c3ccccc23)C[C@H](OCc2ccc(CO)cc2)O1	-9.82%
Cc1ccc(-n2cnc3ncnc(-c4ccccc4)c32)cc1	-6.83%
Cn1c(SCC(=O)NNC(=O)Cc2ccccc2)nc2ccccc2c1=O	11.7%
CCc1noc(C)c1C(=O)N1CCCC(C(=O)c2cc(F)ccc2F)C1 (stereo not shown)	-41.2%
CN(C)CCCNc1ccc(S(N)(=O)=O)cc1[N+](=O)[O-]	-13.1%
CCOc1ccccc1C(=O)NC(C)c1ccc(-n2ccnc2)cc1 (stereo not shown)	-57.5%
Cl.O=C1c2cccc3c2[C@H](CCC3)CN1[C@@H]1CN2CCC1CC2	-46.2%
O=c1cc(-c2ccc(O)cc2)oc2cc(O)cc(O)c12	-2.23%
CCN(CC)CCn1c2c(c(SCC(=O)Nc3ccc(C)c(F)c3)nc1=O)CCC2	-63.8%
Oc1ccccc1OCc1nc2ccccc2s1	-13.7%

SMILES	hERG current change (%, negative = inhibition) at 10uM
Cn1c(SCC(=O)N/N=C/C=C/c2ccccc2[N+](=O)[O-])nc2ccccc21	-1.36%
CC(=O)Nc1ccc(NC(=O)Nc2ccccc2)cc1	10.5%
CCS(=O)(=O)c1ccc(O)c(NC(=O)COc2ccc(OC)cc2)c1	1.82%
CCCCn1cnc2cc(NCc3cccc(OC)c3O)ccc21	-51.2%
CCOc1ccc(CN(C)CC(=O)Nc2cccc3ccccc23)cc1OC.O=C(O)C(=O)O	-16.5%
CCCCn1nc(C(=O)N2CCc3ccccc32)c2ccccc2c1=O	-28.4%
CCn1c(-c2cccnc2)n[nH]c1=S	0.542%
CC(/C=N/NC(=O)c1nn(C)c(C)c1Br)=C\c1ccccc1	-53.8%
Cc1cc(C)cc(C(=O)Nc2ccc(N3CCN(S(C)(=O)=O)CC3)cc2)c1	15.7%
CCc1cc(=O)oc2cc(C)cc(OCC(=O)NCCCn3ccnc3)c12	-55.3%
N#Cc1cccc(NC(=O)CSc2nnc(C3CC3)n2C2CC2)c1	-52.4%
O=C(Nc1ccc(OCc2ccccc2Cl)cc1)c1cccnc1	1.02%
Cc1cc(C(C)(C)C)ccc1OCCOCCN1CCCC1	-44.5%
CCOC(=O)c1c(C)nc(-c2ccccc2)nc1N	7.25%
COc1cc(NC(=O)CSc2nnc3c(C)cc4c(C)ccc(C)c4n23)c(C(=O)O)cc1OC	27.1%
CC(=O)Nc1ccc(/C=C/C(=O)c2ccccc2)cc1	9.09%
O=C(CN1CCC(C(=O)c2ccc(F)cc2)CC1)NCc1ccccc1F	-39.6%
Cn1c(CN2CCCC2)nc2cc(NC(=O)COc3ccccc3)ccc21	-34.1%
CC(=O)N1CCCC(N2CCN(c3cccc(C(F)(F)F)c3)CC2)C1 (stereo not shown)	-3.73%
O=C(c1ccc(Cn2cc(Br)cn2)cc1)N1CCN(c2ccccc2)CC1	-57.4%
COc1cc(C(CC(=O)N2CCCC2)c2c(OC)cc(OC)c3c(-c4ccccc4)cc(=O)oc23)cc(OC)c1OC (stereo not shown)	-10.5%
CCOC(=O)C1CCN(C(=O)COc2cc(C)c(Br)c(C)c2)CC1	-43.2%
